Results filed as inconclusive are left out. The source made the active and inactive calls. Unless noted, calls follow the shape of the dose curve; as a rule, active = well fitted curve in either direction with a large enough effect (not every such curve was filed as active); inconclusive = small, poorly fitted or top-dose-only effect, or another doubt; inactive = flat fitted curve, though single readings scatter. Residues, ends and D or L forms follow the SMILES beside them.
Experiments:
[1] = target: Lysosomal acid glucosylceramidase (Homo sapiens) (UniProt P04062); experiment: Glucocerebrosidase-p2 (AID 348; in the data active = potency below about 10 µM; also: potency is read from the fitted curve at half-maximal effect); conditions: purified GBA, blue fluorogenic substrate, 40 min
Outline: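 Normal human glucocerebrosidase (0.2 nM) with blue fluorogenic substrate (80 uM final) in citrate/phosphate pH 5.9 with 10mM sodium taurocholate, 0.01% tween-20; 40 min RT, NaOH/glycine stop; fluorescence Ex 365/Em 440; AC50 from a titration from 0.6 nM upwards.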

[2] = AP1 Signaling Pathway (AID 357); conditions: ME-180 AP-1-bla reporter, EGF-induced, beta-lactamase ratio, 5 h; at 7.69 µM (top of the series) unless noted;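 also: ME-180 reporter cells stimulated with EGF at its EC50 level; % is scaled to controls: 0 for no effect and ±100 for the full control effect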
Outline: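 Titration-series screen for positive or negative modulators of EC50 EGF-induced signaling in ME-180 cells carrying an AP-1-driven beta-lactamase reporter. After 5 hours at 37 degrees Celsius, CCF4 460nm/530nm emission ratio gave %Activity; AC50 values derived.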

[3] = target: Cytochrome P450 1A2 (Homo sapiens) (UniProt P05177); experiment: p450-cyp1a2 (AID 410; calls by dose curve; also: potency is read from the fitted curve at half-maximal effect;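 as to activity change, negative = inhibition: -100% = full effect of reference inhibitor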); conditions: recombinant CYP1A2, luciferin-ME demethylation, luminescence; series mostly up to 11.4 µM
Outline: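 Read-out is luminescence from luciferin produced by CYP1A2 demethylation of Luciferin-ME (100uM, at Km). Detection reagent stopped the 60 min NADPH-dependent reaction; signals were normalized to 57 uM furafylline.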

[4] = NFAT Signaling Pathway (AID 444); conditions: Jurkat NFAT-bla M1, carbachol, beta-lactamase ratio, 5 h; at 7.69 µM (top of the series) unless noted;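 also: carbachol stimulus at about its EC50 of 1 µM final; % is scaled to controls: 0 for no effect and ±100 for the full control effect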
Outline: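 Jurkat cells carrying an NFAT-driven β-lactamase reporter and co-transfected muscarinic M1 receptor were treated with compound plus carbachol (1 uM final, an EC50 level) for 5 h at 37 °C. CCF4 loading followed for 1 h at RT; 460/530 nm ratio gave %activity.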

[5] = Stat Signaling Pathway (AID 446); conditions: ME-180 (cervical carcinoma) SIE beta-lactamase reporter, IL-6 stimulated, 5 h; at 7.69 µM (top of the series) unless noted;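 also: ME-180 cervical cancer cells given 40 pM IL-6 alongside compound; SIE-controlled beta-lactamase reporter measured as 460/530 nm FRET emission ratio; % is scaled to controls: 0 for no effect and ±100 for the full control effect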
Outline: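 Emission at 460 and 530 nm (excitation 405 nm) reports SIE-controlled beta-lactamase in ME-180 cells. Cells received compound with 40 pM IL-6 for 5 hrs at 37 C; data scaled between 300 pM IL-6 and 125 nM JAK-inhibitor controls.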

[6] = target: Glucocorticoid receptor (Homo sapiens) (UniProt P04150); experiment: GR-GFP Redistribution (AID 450;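 active = compounds whose dose series gives a full or clear partial fitted curve of increased nuclear translocation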; also: potency is read from the fitted curve at half-maximal effect); conditions: U2OS GR-GFP nuclear translocation, laser cytometry, 2 h
[7] = target: Glucocorticoid receptor (Homo sapiens) (UniProt P04150); experiment: GR-EFC Redistribution (AID 451; calls by dose curve; also: potency is read from the fitted curve at half-maximal effect); conditions: CHO-K1 GR-EFC translocation, beta-gal luminescence, 2 h
Outline: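 CHO-K1 cells stably expressing nuclear-localized β-gal enzyme acceptor and GR fused C-terminally to the enzyme donor fragment; ligand-driven nuclear translocation restores β-gal by complementation. Compounds titrated up to 46 uM final, 2 h at 37 °C; luminescence read.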

[8] = target: Mitogen-activated protein kinase 10 (Mus musculus) (UniProt Q61831); experiment: JNK3 AlphaScreen Assay (AID 530); conditions: JNK3 lysate, c-Jun phosphorylation; series mostly up to 11.4 µM;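 also: kinase came from lysate of stimulated human HepG2 cells; signal reports phosphorylation of biotinylated GST-cJun 1-79 at Ser73 with 10 µM ATP; % is scaled to controls: 0 for no effect and ±100 for the full control effect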
Outline: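 Biotinylated GST-cJun(1-79) served as substrate for JNK3 in HepG2 lysates stimulated with IL-1beta and TNF-alpha. ATP was 10 uM final, pH 7.6. Ser73 phosphorylation was quantified by AlphaScreen (680 nm excitation).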

[9] = target: 3',5'-cyclic-AMP phosphodiesterase 4B (Homo sapiens) (UniProt Q07343); experiment: qHTS Assay for Inhibitors of PDE-IV (AID 607; active = well fitted activation curve with a large enough effect in the main read-out, with a control signal flat, not every such curve was filed as active; also: % of control where 0% means no effect); conditions: HEK293 ACTOne CNG channel cells, membrane potential fluorescence; series mostly up to 22.9 µM
Outline: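 The readout is membrane depolarisation from a cAMP-sensing CNG channel, detected with a potential dye at ex 535/em 590. Cells were HEK293-derived (endogenous PDE-IV) at 1000 cells/well, titrated up to 22.9 uM final.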

Sequence of Lysosomal acid glucosylceramidase (Homo sapiens) (P04062 whole entry, looked up): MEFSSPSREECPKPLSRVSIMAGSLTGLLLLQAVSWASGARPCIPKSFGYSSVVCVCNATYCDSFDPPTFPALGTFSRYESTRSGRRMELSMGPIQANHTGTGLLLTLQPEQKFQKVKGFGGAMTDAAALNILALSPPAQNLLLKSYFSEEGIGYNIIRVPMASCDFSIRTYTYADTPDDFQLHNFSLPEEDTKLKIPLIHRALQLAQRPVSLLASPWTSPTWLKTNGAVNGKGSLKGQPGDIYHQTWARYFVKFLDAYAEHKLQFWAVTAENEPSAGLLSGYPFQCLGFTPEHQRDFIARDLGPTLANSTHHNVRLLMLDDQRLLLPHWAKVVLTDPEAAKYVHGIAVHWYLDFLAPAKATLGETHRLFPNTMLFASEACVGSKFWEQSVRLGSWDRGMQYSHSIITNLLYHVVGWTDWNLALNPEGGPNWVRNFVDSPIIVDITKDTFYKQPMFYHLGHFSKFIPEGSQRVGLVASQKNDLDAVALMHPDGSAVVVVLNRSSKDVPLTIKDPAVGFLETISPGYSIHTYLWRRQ
Sequence of 3',5'-cyclic-AMP phosphodiesterase 4B (Homo sapiens) (Q07343 whole entry, looked up): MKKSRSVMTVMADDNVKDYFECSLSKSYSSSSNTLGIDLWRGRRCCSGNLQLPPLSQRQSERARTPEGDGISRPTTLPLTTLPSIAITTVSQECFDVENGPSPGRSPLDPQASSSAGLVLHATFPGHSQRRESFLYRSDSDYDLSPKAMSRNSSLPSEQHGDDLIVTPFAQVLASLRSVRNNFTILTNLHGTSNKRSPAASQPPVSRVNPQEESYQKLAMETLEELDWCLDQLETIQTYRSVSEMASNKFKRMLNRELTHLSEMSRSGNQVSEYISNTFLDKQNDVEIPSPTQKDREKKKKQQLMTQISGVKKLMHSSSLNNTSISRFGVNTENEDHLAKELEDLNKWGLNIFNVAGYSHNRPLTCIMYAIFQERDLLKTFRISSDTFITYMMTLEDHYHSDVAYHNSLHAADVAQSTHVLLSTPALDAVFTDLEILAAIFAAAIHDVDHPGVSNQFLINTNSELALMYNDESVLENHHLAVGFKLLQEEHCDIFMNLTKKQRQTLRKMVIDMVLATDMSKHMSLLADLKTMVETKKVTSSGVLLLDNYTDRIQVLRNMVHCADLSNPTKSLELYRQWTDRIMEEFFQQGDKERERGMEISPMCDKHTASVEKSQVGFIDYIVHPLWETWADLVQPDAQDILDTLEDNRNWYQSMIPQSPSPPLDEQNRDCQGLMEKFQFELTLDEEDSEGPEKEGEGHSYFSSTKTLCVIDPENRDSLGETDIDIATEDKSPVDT
Sequence of Cytochrome P450 1A2 (Homo sapiens) (P05177 whole entry, looked up): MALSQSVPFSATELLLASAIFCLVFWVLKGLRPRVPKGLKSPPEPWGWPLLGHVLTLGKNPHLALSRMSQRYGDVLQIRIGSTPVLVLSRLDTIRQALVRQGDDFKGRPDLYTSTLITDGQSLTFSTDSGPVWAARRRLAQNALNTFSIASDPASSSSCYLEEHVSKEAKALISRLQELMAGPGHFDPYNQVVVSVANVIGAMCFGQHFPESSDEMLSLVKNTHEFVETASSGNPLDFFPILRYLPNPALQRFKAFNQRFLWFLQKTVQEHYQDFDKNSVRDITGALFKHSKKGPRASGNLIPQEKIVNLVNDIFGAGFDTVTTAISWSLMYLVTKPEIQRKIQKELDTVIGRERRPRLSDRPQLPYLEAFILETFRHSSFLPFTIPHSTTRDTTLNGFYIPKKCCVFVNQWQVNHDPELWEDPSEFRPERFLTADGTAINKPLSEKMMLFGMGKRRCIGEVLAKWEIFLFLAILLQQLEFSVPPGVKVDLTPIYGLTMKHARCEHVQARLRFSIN
Sequence of Glucocorticoid receptor (Homo sapiens) (P04150 whole entry, looked up, the tested form may be a part): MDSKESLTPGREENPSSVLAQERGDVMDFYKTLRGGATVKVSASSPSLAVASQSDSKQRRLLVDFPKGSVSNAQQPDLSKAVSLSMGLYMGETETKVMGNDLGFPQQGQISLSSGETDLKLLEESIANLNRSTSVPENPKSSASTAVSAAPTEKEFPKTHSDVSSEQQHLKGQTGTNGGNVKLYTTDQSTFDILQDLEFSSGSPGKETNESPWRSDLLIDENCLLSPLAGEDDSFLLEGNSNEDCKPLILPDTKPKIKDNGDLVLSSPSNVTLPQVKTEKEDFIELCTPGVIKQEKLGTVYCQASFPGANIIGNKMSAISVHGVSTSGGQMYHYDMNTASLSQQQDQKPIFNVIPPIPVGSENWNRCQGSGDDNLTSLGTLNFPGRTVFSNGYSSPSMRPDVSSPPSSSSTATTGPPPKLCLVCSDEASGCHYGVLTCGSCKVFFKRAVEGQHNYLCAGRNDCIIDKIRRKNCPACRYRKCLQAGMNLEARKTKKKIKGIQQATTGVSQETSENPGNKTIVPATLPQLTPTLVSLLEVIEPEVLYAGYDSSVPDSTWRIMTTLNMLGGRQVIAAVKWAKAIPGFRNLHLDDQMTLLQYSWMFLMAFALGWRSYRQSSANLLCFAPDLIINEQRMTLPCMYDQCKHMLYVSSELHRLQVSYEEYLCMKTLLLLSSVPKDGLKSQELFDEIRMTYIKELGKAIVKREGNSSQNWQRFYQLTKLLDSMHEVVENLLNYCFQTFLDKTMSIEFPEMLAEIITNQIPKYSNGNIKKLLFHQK

Cc1ccc(N2CCN(CCC(=O)O)CC2)cc1
inactive: Potency [1] > 11.4 µM | activity change, negative = inhibition [2] 4.25% | Potency [3] | activity change, negative = inhibition [4] 2.05% | activity, negative = inhibition [5] 2.74% | Potency [6] > 46 µM | Potency [7] > 9.22 µM | Potency [8] | Potency [9]

C[C@@](N)(Cc1c[nH]c2ccccc12)C(=O)O
inactive: Potency [1] > 11.4 µM | activity change, negative = inhibition [2] 13.6% | Potency [3] | activity change, negative = inhibition [4] -4.57% | activity, negative = inhibition [5] 10.9% | Potency [6] > 46 µM | Potency [7] > 9.22 µM | Potency [8] | Potency [9]

Oc1ccc2ccccc2c1C=NCc1c(O)ccc2ccccc12
active: Potency [3] 1.58 µM
inactive: Potency [1] > 11.4 µM | activity change, negative = inhibition [2] -5.07% | activity change, negative = inhibition [4] 12.6% | activity, negative = inhibition [5] -21.2% | Potency [6] > 46 µM | Potency [7] > 9.22 µM | Potency [8] | Potency [9]

O=C(O)c1cc(-c2ccc(-c3ccc(-c4cc(C(=O)O)c5cc(Cl)ccc5n4)cc3)cc2)nc2ccc(Cl)cc12
inactive: Potency [1] > 11.4 µM | activity change, negative = inhibition [2] -6.84% | activity change, negative = inhibition [3] -18.2% [at 2.29 µM] | activity change, negative = inhibition [4] -22% | activity, negative = inhibition [5] -13.1% | Potency [6] > 46 µM | Potency [7] > 9.22 µM | Potency [8] | Potency [9]

N[C@@H](Cc1nn[nH]n1)C(=O)O
inactive: Potency [1] > 11.4 µM | activity change, negative = inhibition [2] -0.568% | Potency [3] | activity change, negative = inhibition [4] -5.25% | activity, negative = inhibition [5] 10.9% | Potency [6] > 46 µM | Potency [7] > 9.22 µM | Potency [8] | Potency [9]

NCC(=O)NC1(C(=O)O)CCCC1 (HELM PEPTIDE1{G.[O=C(O)C1(N[*:1])CCCC1]}$$$$V2.0)
inactive: Potency [1] > 11.4 µM | activity change, negative = inhibition [2] 4.89% | Potency [3] | activity change, negative = inhibition [4] -2.62% | activity, negative = inhibition [5] 12.2% | Potency [6] > 46 µM | Potency [7] > 9.22 µM | Potency [8] | Potency [9]

CCC(C)(C)c1ccc(Oc2cccc(C(=O)O)c2)cc1
inactive: Potency [1] > 11.4 µM | activity change, negative = inhibition [2] -11.1% | Potency [3] | activity change, negative = inhibition [4] -3.61% | activity, negative = inhibition [5] -0.214% | Potency [6] > 46 µM | Potency [7] > 9.22 µM | Potency [8] | Potency [9]

C/C(CC/C(C)=N/O)=N/O
inactive: Potency [1] > 11.4 µM | activity change, negative = inhibition [2] 4.13% | activity change, negative = inhibition [3] -12.6% [at 2.29 µM] | activity change, negative = inhibition [4] 2.59% | activity, negative = inhibition [5] -4.99% | Potency [6] > 46 µM | Potency [7] > 9.22 µM | Potency [8] | Potency [9]

CN(C)CCn1c(CO)nc2c1c(=O)n(C)c(=O)n2C
inactive: Potency [1] > 11.4 µM | activity change, negative = inhibition [2] 1.13% | Potency [3] | activity change, negative = inhibition [4] 1.85% | activity, negative = inhibition [5] 6.5% | Potency [6] > 46 µM | Potency [7] > 9.22 µM | Potency [8] | Potency [9]

Nc1nc(N)nc(CCCc2nc(N)nc(N)n2)n1
inactive: Potency [1] > 11.4 µM | activity change, negative = inhibition [2] -5.42% | Potency [3] | activity change, negative = inhibition [4] 6.45% | activity, negative = inhibition [5] 1.14% | Potency [6] > 46 µM | Potency [7] > 9.22 µM | Potency [8] | Potency [9]

CC1=C[N+](=O)c2ccccc2[N+]1=O
active: Potency [3] 6.31 µM
inactive: Potency [1] > 11.4 µM | activity change, negative = inhibition [2] 5.1% | activity change, negative = inhibition [4] 13.8% | activity, negative = inhibition [5] 0.919% | Potency [6] > 46 µM | Potency [7] > 9.22 µM | Potency [8] | Potency [9]

O=C(O)C[C@H](Cc1ccccc1)C(=O)O
inactive: Potency [1] > 11.4 µM | activity change, negative = inhibition [2] 11% | Potency [3] | activity change, negative = inhibition [4] 2.62% | activity, negative = inhibition [5] -5.23% | Potency [6] > 46 µM | Potency [7] > 9.22 µM | Potency [8] | Potency [9]

C[C@H]1[C@H](C)OC(=O)C[C@H](O)C[C@H](O)C[C@H](O)CC[C@H](O)[C@H](O)CC(=O)C[C@H](O)[C@H](C(=O)O)[C@H](O)C[C@H](O[C@@H]2O[C@@H](C)[C@H](O)[C@@H](N)[C@@H]2O)C=CC=CC=CC=CCCC=CC=C[C@@](C)(O)[C@H]1O
inactive: Potency [1] > 11.4 µM | activity change, negative = inhibition [2] 4.16% | Potency [3] | activity change, negative = inhibition [4] 2.48% | activity, negative = inhibition [5] -6.26% | Potency [6] > 46 µM | Potency [7] > 9.22 µM | Potency [8] | Potency [9]

O=C(O)CNc1ccc(C(=O)O)cc1
inactive: Potency [1] > 11.4 µM | activity change, negative = inhibition [2] -2.61% | Potency [3] | activity change, negative = inhibition [4] 12.8% | activity, negative = inhibition [5] 6.8% | Potency [6] > 46 µM | Potency [7] > 9.22 µM | Potency [8] | Potency [9]

Nc1nc(SCC(=O)O)[nH]c(=O)c1N
inactive: Potency [1] > 11.4 µM | activity change, negative = inhibition [2] 4.37% | Potency [3] | activity change, negative = inhibition [4] 10.6% | activity, negative = inhibition [5] 4.74% | Potency [6] > 46 µM | Potency [7] > 9.22 µM | Potency [8] | Potency [9]

N#CC(C#N)=CNCCN1CCN(C=C(C#N)C#N)CC1
inactive: Potency [1] > 11.4 µM | activity change, negative = inhibition [2] 2.96% | activity change, negative = inhibition [3] -15.5% [at 2.29 µM] | activity change, negative = inhibition [4] 2.39% | activity, negative = inhibition [5] 3.44% | Potency [6] > 46 µM | Potency [7] > 9.22 µM | Potency [8] | Potency [9]

Source: PubChem BioAssay (NCATS)
